# A selection: hits, their analogues and other compounds. The true share with any hit is near 2.7%.
# MsrA act: bovine MsrA enzyme activators, primary screen, biochemical, absorbance, HTS; Methionine sulfoxide reductase A (Bos taurus); purified bovine MsrA, absorbance read-out; activation, % at 10.6 µM; 360,000 compounds, 0.3% hits; in the data active means activation above about 7.5%
# NadD inh: inhibitors of S. aureus NadD, primary screen, biochemical, colorimetric, uHTS; 360,000 compounds, 0.78% hits; purified NadD enzyme, colorimetric absorbance read-out; AID 602399, 2012; Nicotinate-nucleotide adenylyltransferase NadD (Staphylococcus aureus N315); inhibition, % at 20 µM; in the data active means inhibition above about 26%
# MsrA inhibitor: bovine MsrA enzyme inhibitors, primary screen, biochemical, absorbance, HTS | Methionine sulfoxide reductase A (Bos taurus) | purified bovine MsrA, absorbance read-out | inhibition, % at 15.5 µM | 360,000 compounds, 0.75% hits | AID 651718, 2012; in the data active means inhibition above about 4.5%
# rCAG binder: binders of r(CAG) RNA repeats, primary screen, biochemical, fluorescence. inhibition, % at 3 µM. 370,000 compounds, 1.3% hits. AID 651821, 2012. r(CAG) RNA repeat, TO-PRO-1 dye displacement fluorescence;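 active means inhibition above the plate cutoff, the mean of all test compounds on that plate plus 3 SD, cut at about 35% in these data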;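 further: higher means more dye released from RNA so lower well fluorescence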
# rCAG bind conf: small molecules binding CAG repeat RNA – biochemical, fluorescence, confirmation; shares compounds with rCAG binder; r(CAG) RNA repeat, TO-PRO-1 dye displacement fluorescence; inhibition, % at 3 µM; 4,300 compounds, 70% hits; AID 652065, 2013;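 active means inhibition above a per-plate cutoff, the mean inhibition of sample wells plus 3 SD, cut at about 35% in these data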;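 further: loss of TO-PRO-1 fluorescence as compound displaces dye from 1x1 AA loop RNA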
# DNA CAG counter: displacement of TO-PRO-1 from CAG DNA duplex, counter-screen for rCAG RNA repeat binder project, biochemical, fluorescence, TO-PRO-1 dye, d(CAG) DNA oligo | AID 652068, 2013 | d(CAG) DNA oligo TO-PRO-1 dye displacement | shares compounds with rCAG binder | inhibition, % at 3 µM | 4,300 compounds, 94% hits;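 active means inhibition above its plate's cutoff, the mean test-well inhibition plus 3 SD, cut at about 4.8% in these data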;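 further: hits displace the dye from DNA and so lower well fluorescence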
# DNA CAG DR: inhibitors of DNA CAG/GTC TO-PRO-1 complex, dose response, counter-screen for rCAG RNA repeat binder project, biochemical, fluorescence, TO-PRO-1 dye. shares compounds with rCAG binder. DNA CAG/GTC duplex TO-PRO-1 dye displacement fluorescence. IC50, µM. 250 compounds, 20% hits. AID 686960, 2013; in the data active means IC50 below about 10 µM
# Numbers stand for hits; - = inactive; . = not tested or not shown.
SMILES,MsrA act,NadD inh,MsrA inhibitor,rCAG binder,rCAG bind conf,DNA CAG counter,others
O=C(COc1ccc2c(-c3ccccc3)cc(=O)oc2c1)N[C@@H](Cc1c[nH]c2ccc(O)cc12)C(=O)O,-,-,-,37,39,13,
O=C(Nc1ccc(S(=O)(=O)Nc2ncccn2)cc1)c1ccccc1NS(=O)(=O)c1ccc(F)cc1,-,-,-,60,-,6.5,
Cc1nc(CSc2nsc(/C=C/N(C)C)c2C#N)cs1,-,-,-,57,-,13,
CCOC(=O)c1c(NC(=O)/C=C/C(=O)O)sc(C)c1-c1ccc(C)c(C)c1,-,-,-,52.8,52.6,16.7,
CCCCNC(=O)c1onc(CSc2cc(C)cc(C)c2)c1C(=O)O,-,-,-,35.3,-,4.4,
CCc1c(O)nc(SCC(=O)Nc2nc3ccccc3s2)n(C2CCCCC2)c1=O,-,-,-,40,48,15,
CCNC(=S)NNC(=O)c1cc(-c2ccc(OC)cc2)nc2ccccc12,-,-,-,-,.,.,
Cc1ccc(-c2cc(-c3ccccc3)c3c(N)c(S(C)(=O)=O)sc3n2)cc1,-,-,-,-,.,.,
CC(C)[C@H](NC(=O)c1ccccc1Cl)C(=O)Nc1ccc(S(=O)(=O)Nc2nccs2)cc1,-,-,-,-,.,.,
N#Cc1c(SCC(=O)Nc2ccc(C(F)(F)F)cc2)sc2c(O)cc(=O)[nH]c12,-,-,-,52.6,-,11.2,
CC(C)S(=O)(=O)C1=NSC2=NC(=O)/C(=C\c3ccc(-c4ccccc4)o3)C(=N)N21,-,-,-,38,87,66,
O=S(=O)(Nn1c(O)c(C=C2N=c3ccccc3=N2)sc1=S)c1ccccc1,-,-,-,88.8,71.9,37.2,
O=C(CCOc1ccccc1)Nc1nnc(-c2ccc3c(c2)OCCO3)o1,-,-,-,-,.,.,
Cc1cc(C)c(S(=O)(=O)N2CCN(c3ccccn3)CC2)c(C)c1,-,-,-,-,.,.,
COc1cc2ccc(NC(C)=O)cc2cc1OC,-,-,-,-,.,.,
N/C(=N\NC(=O)c1cccs1)c1cc2cc(Cl)ccc2oc1=O,-,-,-,-,.,.,
Cc1cccc(N2CC(C(=O)Nc3nnc(SCC(=O)NCC4CCCO4)s3)CC2=O)c1 (stereo unspecified),-,-,-,-,.,.,
CCc1ccc(-c2cc(C(=O)Nc3c(C)n(C)n(-c4ccccc4)c3=O)c3ccccc3n2)s1,-,-,.,.,.,.,
Cc1ccc(-c2[nH]nc(N)c2N=Nc2cccc(Cl)c2C)cc1,-,-,-,41.7,-,11.7,
Nc1nonc1-n1nnc(C(=O)N/N=C/c2cccnc2)c1CSC1=NCCS1,-,-,-,-,.,.,
COc1cccc(N2CCN(C(=O)CCC(=O)c3ccc(Cl)s3)CC2)c1,-,-,-,-,.,.,
COc1ccc2c(c1)c(=O)oc1cc(OCC(=O)N3CCC(C)CC3)ccc12,-,-,.,.,.,.,
O=C(O)c1ccc2c(c1)S(=O)(=O)c1cc(N3CCN(c4cnccn4)CC3)ccc1C2=O,-,-,-,35,46,14,
Cc1cc(=O)[nH]c2ccc(S(=O)(=O)N3CCOCC3)cc12,-,-,-,-,.,.,
Oc1ccccc1-c1nc2c3ccccc3c3ccccc3c2[nH]1,-,-,-,56.3,39.4,28.6,
SMILES,MsrA act,NadD inh,MsrA inhibitor,rCAG binder,rCAG bind conf,DNA CAG counter,others
FC(F)(F)c1ccccc1Cc1c(-c2ccc(Cl)cc2)nc2ccc(Cl)cn12,-,-,-,50,-,7.7,
O=C(NCCN1CCOCC1)c1c(Cl)cccc1Cl,-,-,-,-,.,.,
CC(NC(=O)c1ccccc1NC(=O)CN1CCc2ccccc2C1)c1ccccc1 (stereo unspecified),-,-,-,-,.,.,
Cn1c(CC(=O)Nc2ccc(Cl)c(Cl)c2)n[nH]c1=S,-,-,-,-,.,.,
Cc1ccc(-c2c(NC(=O)c3ccc(F)cc3)nc3ncccn23)cc1,.,.,.,-,.,.,
O=C(O)CN1C(=O)/C(=C\c2cccc(OCc3ccccc3F)c2)SC1=S,-,-,-,84,75,37,
CNc1ccc(Br)cc(C(=O)/C=C/c2cc(OC)ccc2OC)c1=O,-,-,-,43,38,16,
O=C(O)c1cc(N2N=C(C(F)(F)F)/C(=C/C=C/c3ccco3)C2=O)ccc1Cl,-,42,-,89,93,76,
N#Cc1ccc(NC(=S)NC(=O)C2CC2)cc1,-,-,-,-,.,.,
O=C(O)c1ccc(S(=O)(=O)N(CCc2ccccc2)Cc2ccc(Cl)cc2)cc1,-,-,-,72.1,71.2,34.5,DNA CAG DR=-
CCOC(=O)N1CCC2(CC1)C(C#N)=C(N)Oc1c2c(C)nn1-c1cccc(Cl)c1,-,-,-,36,-,16,
CC1(C(=O)NS(=O)(=O)c2ccc(Cl)s2)CCN1C(=O)Cc1ccc(Cl)cc1Cl (stereo unspecified),-,-,-,39.8,40.3,11.2,
CC(=O)c1sc(NC(=O)c2ccc(Cn3cc(Br)cn3)o2)nc1C,-,-,-,-,.,.,
Cc1ccc(-n2c(O)c(/C=N/NC(=O)C3COc4ccccc4O3)c3ccccc3c2=O)cc1 (stereo unspecified),-,-,-,82.3,74.9,37.6,
COc1ccc(/C=C/C(=O)O)cc1S(=O)(=O)NC1CCS(=O)(=O)C1 (stereo unspecified),-,-,-,-,.,.,
COC(=O)[C@]12C[C@H](CC(=O)N3CCCCC3)C(=O)N(CCc3ccc(OC)c(OC)c3)C1=C[C@H](C(C)(C)C)O[C@@H]2C,.,.,.,-,.,.,
CCOc1ccc(NS(=O)(=O)c2ccc(NS(=O)(=O)c3ccc(SC)cc3)cc2)cc1,-,-,-,49,55,18,
CCOc1cc(-c2cc(-c3ccc(C)o3)nc(N)c2C#N)ccc1O,-,-,-,-,.,.,
Cc1cccc(C)c1N=Cc1c(O)n(-c2nccs2)c(=O)c2ccccc12,-,-,.,.,.,.,
Cc1ccc(COc2ccc(CNCCCN3CCCCCC3=O)cc2)cc1,-,-,-,-,.,.,
Cc1ccc(CNC(=O)c2ccc3c(=O)n(CC4CCCO4)c(=S)[nH]c3c2)cc1 (stereo unspecified),-,-,-,-,.,.,

# Bioassay records deposited in PubChem by several laboratories.
